Laboratory results published in PubChem BioAssay AID2530 (National Center for Advancing Translational Sciences (NCATS), 2010).
Inconclusive results are not listed. Entries that show only a call come without a potency. The source made the active and inactive calls. The call rests on the fitted dose curve; in most records, active means well fitted inhibition curve with a large enough effect; inconclusive means small, poorly fitted or top-dose-only effect; inactive means flat fitted curve, though single readings scatter.

Target: Luciferin 4-monooxygenase (Photuris pensylvanica) (UniProt Q27757)
Test: Secondary Assay for Luciferase (Kinase-Glo TM) Inhibition Counterscreen
Conditions: Kinase-Glo luciferase enzyme, luminescence; series mostly up to 58.1 µM
In short: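 Kinase-Glo firefly-type luciferase with 10 uM ATP in 50 mM imidazole pH 7.2, 50 mM KCl, 7 mM MgCl2, 0.01% Tween 20, 0.05% BSA. Luminescence read after 8 min at ambient temperature, normalized to DMSO and 40 uM SIB 1757, then Hill-fitted.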
Potency means the concentration at half of the fitted maximal effect.

Cc1ccc(NS(=O)(=O)c2ccc3c(c2)CCC(=O)N3)cc1
Potency: inactive

Cc1ccc2c(c1)c1ccc3c(c1n2C)C(=O)C=CC3=O
Potency: inactive

CCNc1cccc(S(=O)(=O)N2CCN(S(=O)(=O)c3ccc4c(c3)OCCO4)CC2)c1
Potency: inactive

O=C1CCc2cc(S(=O)(=O)Nc3ccncc3)ccc2N1
Potency: inactive

O=S1(=O)N=C(Oc2cccc(Cl)c2)c2ccccc21
Potency: inactive

O=C1c2ccccc2C(=O)N1c1ccccn1
Potency: inactive

Cc1nc(-c2ccc(S(=O)(=O)Nc3ccc(C)c(C)c3)s2)cs1
Potency: inactive

COc1cccc(OC2=NS(=O)(=O)c3ccccc32)c1
Potency: inactive

O=C1c2ccccc2C(=O)N1c1ncccc1O
Potency: inactive

CC(=O)N1CCCc2cc(S(=O)(=O)Nc3ccc(C)c(C)c3)ccc21
Potency: inactive

O=S(=O)(Nc1ccc(O)c(NS(=O)(=O)c2ccccc2)c1)c1ccccc1
Potency: inactive

O=C1c2ccccc2C(=O)N1Cc1cccnc1
Potency: inactive

COc1cccc(N2C(=O)c3ccccc3C2=O)c1
Potency: inactive

Oc1ccc(O)c2c1C1c3ccccc3C2c2ccccc21
Potency: inactive

c1c2c(cc3sc(N4CCCCC4)nc13)OCO2
Potency: 10.3 µM (active)

O=C1C(Cl)=C(NC(=O)c2ccccc2)C(=O)C(Cl)=C1NC(=O)c1ccccc1
Potency: inactive

O=C1CCc2cc(S(=O)(=O)Nc3ccc4ccccc4c3)ccc2N1
Potency: inactive

O=C1CCc2cc(S(=O)(=O)Nc3cccc(C(F)(F)F)c3)ccc2N1
Potency: inactive

Cc1ccnc(NC(=O)c2ccc3c(c2)OCO3)c1
Potency: 11.6 µM (active)

Cc1ccc(NS(=O)(=O)c2cc3c(cc2-c2ccsc2)NC(=O)CO3)cc1C
Potency: inactive

Cc1ccc(S(=O)(=O)/N=C2/C=C(Sc3ncn[nH]3)C(=O)c3ccccc32)c(C)c1
Potency: inactive

Cc1ccc(NC(=O)c2ccc3c(c2)CCC(=O)N3)cc1C
Potency: inactive

O=C1c2ccccc2C(=O)N1c1cccc(Cl)c1
Potency: inactive

O=C1NS(=O)(=O)c2ccccc21
Potency: inactive

Cc1cc(N2C(=O)c3ccccc3C2=O)no1
Potency: inactive

CC(C)CN=Cc1c(O)c([N+](=O)[O-])cc2oc3c(c12)CCCC3
Potency: inactive

Nc1ncnc2c1ncn2C1OC(COP(=O)(O)O)C(O)C1O (stereo not drawn)
Potency: 4.61 µM (active)

O=C1c2ccccc2C(=O)N1c1ccc(Cl)cc1
Potency: inactive

O=C1c2ccccc2C(=O)N1c1cccc(=O)[nH]1
Potency: inactive

COc1cccc(NS(=O)(=O)c2ccc3c(c2)CCC(=O)N3)c1
Potency: inactive

CCOC(=O)Cc1csc(NC(=S)NC(=O)c2ccc([N+](=O)[O-])cc2)n1
Potency: inactive

c1ccc(C2=NNC(=NC3CC3)SC2)cc1
Potency: 3.26 µM (active)

Cc1ccc(NS(=O)(=O)c2ccc3c(c2)N(C)CCO3)cc1C
Potency: inactive

Cc1ccc(NS(=O)(=O)c2ccc3ccccc3c2)cc1C
Potency: inactive

Cc1ccc(NS(=O)(=O)c2cc3c(cc2Br)NC(=O)CO3)cc1C
Potency: inactive

Cc1ccc(C)c(OC2=NS(=O)(=O)c3ccccc32)c1
Potency: inactive

O=C(c1ccccc1)n1c(=S)nc2ccccn21
Potency: 5.17 µM (active)

COc1cc(Cl)c(C)cc1NC(=O)COC(=O)c1cc[n+]([O-])cc1
Potency: inactive
